What all share (set-up): scale not given: direction of the effect not stated beside the values
The target of experiment [1] is Protein translocase subunit SecA (Escherichia coli (strain K12)) (UniProt P10408). The experiment in a line: Assay to Identify E. coli SecA ATPase Inhibitors. The format is functional. The conditions noted are these: 30 µM.
The target of experiment [2] is T1, Ubiquitin-activating enzyme e1, putative (Leishmania donovani (strain BPK282A1)) (UniProt E9BSI1).
T1 sequence (whole entry): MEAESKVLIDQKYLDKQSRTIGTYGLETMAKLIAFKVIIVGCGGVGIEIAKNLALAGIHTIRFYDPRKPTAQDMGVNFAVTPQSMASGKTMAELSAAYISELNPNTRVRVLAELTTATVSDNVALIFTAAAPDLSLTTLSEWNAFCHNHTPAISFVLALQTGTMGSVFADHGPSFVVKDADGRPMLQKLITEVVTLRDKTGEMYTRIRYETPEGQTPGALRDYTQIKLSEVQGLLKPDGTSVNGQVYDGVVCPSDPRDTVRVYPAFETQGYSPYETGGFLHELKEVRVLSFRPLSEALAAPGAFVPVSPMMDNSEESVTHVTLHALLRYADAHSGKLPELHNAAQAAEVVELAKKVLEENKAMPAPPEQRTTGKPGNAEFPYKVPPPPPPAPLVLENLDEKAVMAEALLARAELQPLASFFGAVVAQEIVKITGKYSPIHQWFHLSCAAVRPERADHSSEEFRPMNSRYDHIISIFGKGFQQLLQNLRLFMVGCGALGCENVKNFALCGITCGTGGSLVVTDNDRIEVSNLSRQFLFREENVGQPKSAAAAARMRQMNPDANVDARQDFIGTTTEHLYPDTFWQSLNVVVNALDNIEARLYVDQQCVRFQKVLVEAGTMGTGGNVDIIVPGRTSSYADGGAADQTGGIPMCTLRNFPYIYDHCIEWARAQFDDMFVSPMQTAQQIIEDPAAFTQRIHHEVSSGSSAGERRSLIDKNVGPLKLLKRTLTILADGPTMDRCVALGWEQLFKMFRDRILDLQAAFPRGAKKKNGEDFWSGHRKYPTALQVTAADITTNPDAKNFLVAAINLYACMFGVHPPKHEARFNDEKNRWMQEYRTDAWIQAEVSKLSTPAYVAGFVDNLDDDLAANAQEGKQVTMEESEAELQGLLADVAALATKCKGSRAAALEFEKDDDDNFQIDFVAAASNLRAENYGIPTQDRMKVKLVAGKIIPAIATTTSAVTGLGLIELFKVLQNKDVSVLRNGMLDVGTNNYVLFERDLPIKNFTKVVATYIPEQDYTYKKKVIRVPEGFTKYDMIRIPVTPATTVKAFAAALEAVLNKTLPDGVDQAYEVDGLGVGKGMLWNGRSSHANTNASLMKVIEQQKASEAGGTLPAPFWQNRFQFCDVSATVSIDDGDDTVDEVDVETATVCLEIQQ
The experiment in a line: Leishmania donovani Ubiquitin Activating Enzyme (LdE1). The conditions noted are these: 30 µM. It is filed as functional.

For experiment [3], the target named is AMP-activated protein kinase, AMPK (Homo sapiens) (UniProt P54646+O43741+P54619+Q9UGJ0+Q9Y478+Q13131+Q9UGI9). Nature of the experiment: AMP-dependent Kinase enzyme assay. An in vitro enzyme assay that detects ADP turnover that is directly proportional to AMPK activity. This uses naive AMPK that is activated during the assay with MK-8722. The format is functional. The settings on record: 30 µM.

Experiment [4] has as its target Sialic acid-binding Ig-like lectin 9 (Homo sapiens) (UniProt Q9Y336). Nature of the experiment: Hs-Siglec9 ALPHAscreen SOP 20170721. The conditions noted are these: 10 µM. Background: In Alpha technology, singlet oxygen from a donor bead excites a nearby acceptor bead.
The subject of experiment [5] is Trypanosoma cruzi. Nature of the experiment: Trypanosoma cruzi phosphomannomutase and mannose-1-phosphate guanylyltransferase assay. It is filed as functional. The settings on record: 10 µM.
In experiment [6] the target is T2, Arginase-2, mitochondrial (Homo sapiens) (UniProt P78540).
T2 sequence (whole entry): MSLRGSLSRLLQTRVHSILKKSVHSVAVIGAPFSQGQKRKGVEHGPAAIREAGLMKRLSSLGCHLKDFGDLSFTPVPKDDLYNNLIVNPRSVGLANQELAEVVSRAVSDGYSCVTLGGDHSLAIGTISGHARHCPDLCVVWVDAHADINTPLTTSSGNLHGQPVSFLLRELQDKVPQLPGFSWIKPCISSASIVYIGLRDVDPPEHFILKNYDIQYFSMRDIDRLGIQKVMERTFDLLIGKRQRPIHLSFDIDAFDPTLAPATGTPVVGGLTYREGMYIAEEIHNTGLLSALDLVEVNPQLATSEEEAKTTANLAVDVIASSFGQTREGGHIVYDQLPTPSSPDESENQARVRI
Nature of the experiment: in vitro enzyme assay to detect the production of urea directly proportional to the activity of Arginase II. Also: in the data most compounds retested in dose-response had high values. The format is functional. The conditions noted are these: 33.3 µM.

Experiment [7] deals with T3, Proteasome subunit beta (Trypanosoma cruzi) (UniProt O96673).
T3 sequence (whole entry): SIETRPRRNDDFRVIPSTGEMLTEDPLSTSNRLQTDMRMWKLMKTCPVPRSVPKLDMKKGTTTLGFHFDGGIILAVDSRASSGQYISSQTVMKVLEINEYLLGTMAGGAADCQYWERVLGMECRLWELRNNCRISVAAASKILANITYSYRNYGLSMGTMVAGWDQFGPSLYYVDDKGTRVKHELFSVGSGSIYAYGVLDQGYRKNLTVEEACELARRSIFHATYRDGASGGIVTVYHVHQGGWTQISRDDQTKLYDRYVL
The experiment in a line: Trypanosoma cruzi proteasome chymotrypsin-like activity (TcProtChymo) assay. Also: in the data most compounds retested in dose-response had high values. It is filed as functional. The settings on record: 9.37 µM.

The species entered for experiment [8] is Homo sapiens. Nature of the experiment: To identify inhibition of the IFN signalling (Jak-Stat) pathway via expression of an eGFP reporter gene under the control of an IFN-stimulated response element (ISRE) containing MxA promoter. The conditions noted are these: 30 µM. It is filed as functional. A general note: Reporter assays use an easily measured gene product as a stand-in for the process of interest.

The target of experiment [9] is T4, Tyrosyl-tRNA synthetase, putative (Trypanosoma cruzi (strain CL Brener)) (UniProt Q4DSP6).
T4 sequence (whole entry): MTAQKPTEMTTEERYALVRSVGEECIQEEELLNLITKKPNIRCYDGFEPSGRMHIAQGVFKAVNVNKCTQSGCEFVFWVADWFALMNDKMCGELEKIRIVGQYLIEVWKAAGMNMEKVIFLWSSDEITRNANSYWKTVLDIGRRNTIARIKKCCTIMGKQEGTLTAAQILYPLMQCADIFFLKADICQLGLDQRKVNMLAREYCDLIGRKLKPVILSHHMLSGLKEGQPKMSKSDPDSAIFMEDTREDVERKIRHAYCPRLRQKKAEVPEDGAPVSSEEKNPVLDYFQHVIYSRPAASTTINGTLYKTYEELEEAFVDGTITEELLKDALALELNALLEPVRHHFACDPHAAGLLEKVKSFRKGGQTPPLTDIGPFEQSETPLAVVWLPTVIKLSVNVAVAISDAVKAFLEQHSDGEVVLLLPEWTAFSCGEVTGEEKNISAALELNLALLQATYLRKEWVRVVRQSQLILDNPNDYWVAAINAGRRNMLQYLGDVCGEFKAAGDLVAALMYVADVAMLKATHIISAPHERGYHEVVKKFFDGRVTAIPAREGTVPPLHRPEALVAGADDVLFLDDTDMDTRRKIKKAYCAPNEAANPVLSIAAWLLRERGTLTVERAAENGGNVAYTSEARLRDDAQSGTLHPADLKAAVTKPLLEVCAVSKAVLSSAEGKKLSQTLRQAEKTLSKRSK
Nature of the experiment: Trypanosoma cruzi tyrosyl tRNA synthetase (TcYRS) _High Tyrosine SOP. Also: in the data most compounds retested in dose-response had high values. It is filed as functional. The conditions noted are these: 30 µM.

Experiment [10] concerns the target T4, Tyrosyl-tRNA synthetase, putative (Trypanosoma cruzi (strain CL Brener)). Nature of the experiment: Trypanosoma cruzi tyrosyl tRNA synthetase (TcYRS) SOP. It is filed as functional. The conditions noted are these: 30 µM.
Experiment [11] has as its target Chromo domain-containing protein 1 (Saccharomyces cerevisiae (strain ATCC 204508 / S288c) (Baker's yeast)) (UniProt P32657). The experiment in a line: ScCHD-1 Enzyme Inhibition Assay. Also: in the data most compounds retested in dose-response had high values. The format is functional. The conditions noted are these: 30 µM.

For some of these results: Measured potencies and affinities stand elsewhere.

Chain of Protein translocase subunit SecA (Escherichia coli (strain K12)) (P10408 whole entry): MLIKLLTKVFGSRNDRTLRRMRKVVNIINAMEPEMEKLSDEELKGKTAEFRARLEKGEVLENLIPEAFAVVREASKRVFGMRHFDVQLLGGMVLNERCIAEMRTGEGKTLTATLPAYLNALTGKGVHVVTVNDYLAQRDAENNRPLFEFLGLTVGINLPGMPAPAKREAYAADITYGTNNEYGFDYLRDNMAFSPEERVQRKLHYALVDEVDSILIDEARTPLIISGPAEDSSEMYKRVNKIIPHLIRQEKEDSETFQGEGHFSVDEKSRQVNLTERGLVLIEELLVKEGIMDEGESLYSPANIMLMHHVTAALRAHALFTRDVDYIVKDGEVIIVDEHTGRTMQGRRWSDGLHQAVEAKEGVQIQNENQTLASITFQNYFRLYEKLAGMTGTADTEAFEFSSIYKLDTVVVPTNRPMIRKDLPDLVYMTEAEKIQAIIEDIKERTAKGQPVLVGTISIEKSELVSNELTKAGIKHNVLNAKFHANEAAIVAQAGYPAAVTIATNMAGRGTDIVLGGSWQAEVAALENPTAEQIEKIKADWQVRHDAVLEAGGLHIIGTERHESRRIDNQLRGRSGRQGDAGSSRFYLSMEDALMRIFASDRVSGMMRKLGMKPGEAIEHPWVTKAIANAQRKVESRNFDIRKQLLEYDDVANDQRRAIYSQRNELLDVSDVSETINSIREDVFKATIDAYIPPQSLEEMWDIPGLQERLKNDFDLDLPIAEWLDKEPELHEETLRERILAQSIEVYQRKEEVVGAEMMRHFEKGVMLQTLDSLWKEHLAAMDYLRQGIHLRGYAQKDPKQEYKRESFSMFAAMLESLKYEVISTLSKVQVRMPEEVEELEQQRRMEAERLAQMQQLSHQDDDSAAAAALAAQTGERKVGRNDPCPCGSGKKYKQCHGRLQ
Chain of Chromo domain-containing protein 1 (Saccharomyces cerevisiae (strain ATCC 204508 / S288c) (Baker's yeast)) (P32657 whole entry, the tested form may be a part): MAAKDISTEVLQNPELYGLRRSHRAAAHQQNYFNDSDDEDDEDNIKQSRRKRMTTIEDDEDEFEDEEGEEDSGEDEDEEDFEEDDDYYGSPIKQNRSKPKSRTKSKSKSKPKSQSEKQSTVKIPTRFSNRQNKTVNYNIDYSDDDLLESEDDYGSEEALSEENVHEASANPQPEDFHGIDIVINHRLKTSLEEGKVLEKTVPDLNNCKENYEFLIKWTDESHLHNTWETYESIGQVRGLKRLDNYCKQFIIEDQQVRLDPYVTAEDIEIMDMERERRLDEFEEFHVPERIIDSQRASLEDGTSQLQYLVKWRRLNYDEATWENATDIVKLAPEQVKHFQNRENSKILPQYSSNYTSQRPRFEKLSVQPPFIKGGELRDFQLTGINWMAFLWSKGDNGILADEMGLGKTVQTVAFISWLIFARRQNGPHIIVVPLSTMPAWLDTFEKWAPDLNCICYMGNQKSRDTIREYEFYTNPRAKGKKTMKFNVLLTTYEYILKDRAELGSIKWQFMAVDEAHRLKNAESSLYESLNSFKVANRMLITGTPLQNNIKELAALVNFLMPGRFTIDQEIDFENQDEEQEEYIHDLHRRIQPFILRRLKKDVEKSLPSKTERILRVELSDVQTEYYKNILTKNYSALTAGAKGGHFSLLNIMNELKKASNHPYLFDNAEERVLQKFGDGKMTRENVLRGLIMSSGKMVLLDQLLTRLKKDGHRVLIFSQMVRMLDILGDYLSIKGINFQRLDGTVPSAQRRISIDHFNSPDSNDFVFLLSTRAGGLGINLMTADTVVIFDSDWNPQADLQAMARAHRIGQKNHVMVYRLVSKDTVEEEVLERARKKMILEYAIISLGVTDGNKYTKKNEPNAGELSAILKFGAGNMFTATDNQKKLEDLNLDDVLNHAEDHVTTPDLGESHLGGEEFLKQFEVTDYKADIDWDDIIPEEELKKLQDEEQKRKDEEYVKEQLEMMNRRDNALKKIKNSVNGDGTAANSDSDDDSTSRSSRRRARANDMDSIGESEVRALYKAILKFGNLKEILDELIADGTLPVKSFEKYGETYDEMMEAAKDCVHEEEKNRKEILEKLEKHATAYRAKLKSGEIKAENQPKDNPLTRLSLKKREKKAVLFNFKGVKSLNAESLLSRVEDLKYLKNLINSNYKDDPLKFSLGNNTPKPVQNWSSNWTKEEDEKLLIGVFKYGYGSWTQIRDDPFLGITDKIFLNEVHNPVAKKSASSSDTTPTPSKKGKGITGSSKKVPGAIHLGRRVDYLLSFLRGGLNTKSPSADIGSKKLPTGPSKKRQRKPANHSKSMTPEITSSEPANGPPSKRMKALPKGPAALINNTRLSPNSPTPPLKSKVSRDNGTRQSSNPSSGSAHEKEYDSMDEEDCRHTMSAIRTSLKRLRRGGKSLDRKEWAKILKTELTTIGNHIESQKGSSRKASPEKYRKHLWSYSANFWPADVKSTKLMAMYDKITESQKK
Chain of Sialic acid-binding Ig-like lectin 9 (Homo sapiens) (Q9Y336 whole entry): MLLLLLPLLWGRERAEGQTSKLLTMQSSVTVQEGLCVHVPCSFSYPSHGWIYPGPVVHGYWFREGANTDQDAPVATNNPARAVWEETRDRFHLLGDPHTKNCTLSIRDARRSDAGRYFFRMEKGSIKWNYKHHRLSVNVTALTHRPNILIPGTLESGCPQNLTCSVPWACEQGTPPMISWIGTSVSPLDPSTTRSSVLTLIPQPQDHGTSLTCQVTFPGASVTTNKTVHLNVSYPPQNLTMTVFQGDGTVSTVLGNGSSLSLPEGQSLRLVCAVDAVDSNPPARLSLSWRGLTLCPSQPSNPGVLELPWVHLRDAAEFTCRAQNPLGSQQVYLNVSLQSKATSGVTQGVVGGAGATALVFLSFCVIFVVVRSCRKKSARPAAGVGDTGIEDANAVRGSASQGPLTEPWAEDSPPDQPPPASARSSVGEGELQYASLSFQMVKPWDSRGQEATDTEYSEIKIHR

`Cc1nn(C)c(N2CCOCC2)c1CNC(C)c1ccco1` (stereo unspecified): the Percent Effect was -4.24% in experiment [1]; 20.8% in [2]; 131% in [3]; 26.4% in [4]; 6.32% in [5]; 2.21% in [6]. For the same molecule, the Percent Effect in experiment [7] is 13.9%; in experiment [8], -7.48%; in experiment [9] it was 3.16%; in [10], 20.5%; in experiment [11] it was -8.31%.

Consider `O=C(CN1CCCC1Cn1cncn1)NCCc1c(F)cccc1F` (stereo unspecified), for which the Percent Effect in experiment [1] was -9.37%; in experiment [2] it was 18.4%; in [3] it was -9.7%; in experiment [4], 10.3%; in experiment [5], 11.9%; in experiment [6], 0.719%. Moreover, the Percent Effect is 7.36% in experiment [7]; -5.35% in [8]; 5.42% in experiment [9]; 18.5% in [10]; -10.6% in [11].

Regarding `CC(C)(C)OC(=O)N1CCCC[C@H]1C(=O)NCc1nccs1`, the Percent Effect in [1] was -0.685%; in [2] it was 0%; in experiment [3], -2.33%; in [4] it was 5.11%; in [5], 5.18%; in experiment [6], 16.6%. The Percent Effect is 0.944% in [7]; -20.1% in [8]; 4.3% in experiment [9]; 8.64% in [10]; -4.5% in experiment [11].

Consider `O=C(CCNc1ncccn1)NCCOc1ccc2c(c1)CCC2`, for which the Percent Effect in [1] was -3.51%; in experiment [2] it was 15.8%; in experiment [3], -0.433%; in [4], -5.56%; in [5], -4.39%; in experiment [6] it was -2.52%. Also, the Percent Effect in [7] is 6.68%; in [8], 1.31%; in experiment [9], 5.42%; in experiment [10], 18.5%; in experiment [11], -3.74%.

Consider `Cc1cccc(-c2nc(C)nn2CC(=O)N(C)C2CC2)c1`, for which the Percent Effect in experiment [1] is -4.92%; in experiment [2], 15.6%; in experiment [3], 4.09%; in experiment [4], 7.36%; in experiment [5], 3.18%; in experiment [6], -3.2%. The Percent Effect in experiment [7] was 3.55%; in [8], 5.06%; in experiment [9] it was 6.8%; in experiment [10], 21.9%; in experiment [11], -3.56%.

Regarding `Cn1cc(C(=O)Nc2ccc3c(c2)CN(C(=O)c2ccco2)CC3)nn1`, the Percent Effect in experiment [1] is -2.6%; in experiment [2] it was 7.79%; in experiment [3] it was 7.19%; in [4], 9.07%; in experiment [5] it was 3.65%; in experiment [6] it was -5.81%. Besides, the Percent Effect in experiment [7] was 7.66%; in [8], 0.998%; in [9], 4.23%; in experiment [10], 11.5%; in [11] it was -7.06%.

Regarding `CCN1CCN(C2CCN(Cc3cc(C)on3)CC2)C1=O`, the Percent Effect in [1] was -6.77%; in [2], 5.06%; in experiment [3], 1.9%; in [4] it was -3.3%; in [5] it was 8.21%; in experiment [6], -3.04%. Also, the Percent Effect in [7] was 7.94%; in experiment [8] it was 1.37%; in experiment [9], 3.45%; in experiment [10] it was 8.86%; in experiment [11], -13.6%.

Consider `CCn1c(C)nnc1CN(C)C1CCN(Cc2cnc(C)cn2)C1` (stereo unspecified), for which the Percent Effect was -3.27% in experiment [1]; 10.8% in experiment [2]; -13.9% in experiment [3]; 0.873% in experiment [4]; -0.88% in experiment [5]; -2.73% in experiment [6]. Besides, the Percent Effect in experiment [7] was 7.81%; in experiment [8], 16.2%; in [9] it was 8.6%; in [10], 18.5%; in [11], -7%.

For the molecule `COC(=O)c1ccc(C2CC(=O)Oc3cc(C)[nH]c(=O)c32)cc1` (stereo unspecified), the Percent Effect in experiment [1] is -1.55%; in experiment [2] it was 6.67%; in experiment [3] it was -1.14%; in experiment [4] it was 0.386%; in experiment [5], 4.71%; in experiment [6] it was -2.99%. The Percent Effect is 7.58% in experiment [7]; -1.51% in experiment [8]; 6.35% in [9]; 5.13% in experiment [10]; -3.36% in experiment [11].

On to `CNC(=O)c1ccc(C2CN(C(=O)c3cncs3)CCO2)nc1` (stereo unspecified), for which the Percent Effect is -2.48% in [1]; 20.3% in experiment [2]; 5.67% in experiment [3]; 6.66% in [4]; 1.19% in [5]; -1.62% in experiment [6]. The Percent Effect in experiment [7] was 11.1%; in experiment [8], -10%; in experiment [9] it was 2.15%; in experiment [10], 16.9%; in experiment [11], -16.6%.

For the molecule `CN(Cc1ccco1)[C@@H]1CN(C(=O)c2ccnnc2)[C@@H]2CCCO[C@H]12`, the Percent Effect is -2.54% in [1]; 2.74% in experiment [2]; -7.68% in experiment [3]; 19.2% in [4]; 7.74% in [5]; -2.4% in [6]. The Percent Effect in experiment [7] was 13.4%; in experiment [8], -41.3%; in experiment [9] it was 3.12%; in experiment [10] it was 13.6%; in experiment [11] it was -1.74%.

(Values after ChEMBL document CHEMBL3988442, “University of Dundee, Small-Polar-MMV Screening Library” (2021).)
